Compounds without any hit were thinned out: in the full panel of roughly 83,000, 20% have a hit.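 Cells were grown in 96-well plates and exposed to the test compound at a single concentration for 48 hours; results are reported as percent growth, with values below 10 considered active.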 Active and inactive are the calls of the source.
What follows are compounds tested on HL-60(TB) leukemia (assay: NCI-60 one-dose screen, 48 h (100 = growth as untreated, 0 = no growth, -100 = all killed)). Conditions: 10 µM unless noted.

Row | Structure (SMILES) | growth
1 | COc1nc2c(cc1S(=O)(=O)c1ccccc1)CCc1c-2cnn1-c1ccc(Cl)cc1 | 90.5% (inactive)
2 | COC(=O)[C@]1(C)CCC[C@]2(C)[C@H]3C[C@H]4C(C(C)C)=C[C@]3(CC[C@H]21)[C@@H]1C(=O)CC[C@H](OCCC#N)[C@@H]14 | 113% (inactive)
3 | NC(=O)c1c(NC(=O)c2cccs2)sc2c1CCC(=O)C2 | 2.73% (active)
4 | CCN(CC)CCCC(C)Nc1cc(-c2cccc(OC(F)(F)F)c2)nc2ccc(N3CCCC3)cc12 (centres undefined) | -61% (active)
5 | Oc1ccc2ccccc2c1CN1CCOCC1 | 105% (inactive)
6 | COc1ccc(/C=N/Nc2cc(=O)[nH]c3ccc(Cl)cc23)cc1 | 45.3% (inactive)
7 | O=C1CCc2c(sc3[nH]c(=S)n(Cc4ccccc4)c(=O)c23)C1 | 10.9% (inactive)
8 | O=c1c2cccc(Cl)c2sc2c(NCCCNCCO)nc3ccccc3c12 | -17.8% (active)
9 | CCCCCCCCCCCCCOC(=O)c1c(C)[nH]c(/C=C2\N=C(c3ccc[nH]3)C=C2OC)c1C | 9.46% (active)
10 | C=C(c1ccc(OC)c(/C=C/C(=O)c2ccc3c(c2)OCO3)c1)c1cc(OC)c(OC)c(OC)c1 | 10.3% (inactive)
11 | CCCCCCC(C)c1ccccc1O (centres undefined) (tested in a mixture with another compound) | 113% (inactive)
12 | O=C1OCC2=C1C(c1ccncc1)c1cc3c(cc1N2CCO)OCO3 (centres undefined) | 99.2% (inactive)
13 | CN=C1C=CC(=C(c2ccc(N(C)C)cc2)c2ccc(N(C)C)cc2)C=C1 | -1.23% (active)
14 | C[n+]1ccc(CCc2c[nH]c3ccccc23)cc1 | 90.6% (inactive)
